Hit rate of the full screen: of about 53,000 sequences, about 3,700 (7%) were called active.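 Rule for the calls: active = gene knockdowns whose robust z-score for IL-1 alpha signal is at least 2 or at most -2, so actives lie on both sides; inactive = the rest.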 The sample as a whole holds a higher share of actives than the screen did.
Experiment: Components of the Cytosolic LPS Sensing Pathway: Gene Identification via Genome-wide siRNA Screen;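 note: robust z of the log signal after scaling to non-targeting control siRNA wells of the plate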
Details: RAW264.7 macrophages, IL-1a HTRF, actives lie on both sides, screened at 100 nM (by protocol), cells primed 5 h with Pam3CSK4 first
How it was run: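 RAW264.7; siRNA 100 nM final, RNAiMAX, 48h 37 degrees C; Pam3CSK4 5 h; LipidA + TransIT-TKO 24 h; IL-1a HTRF; CellTiter-Glo viability; robust z vs negative-control median.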

z-score, active:
GGCAGUAAGAACUACUAAATT against Ric1 2.65
GGCAGAAAGAUUAUGAGUUTT against Gpr171 2.35
UUGAACAGUGGAACAAUGATT against Fbxo27 2.59
GGCUUUUAUUUUCUGGGAUTT against Barhl1 2.4
GGGCCACUGCCAAAUACUATT against 2510009E07Rik 3.33
GGAAAAAAUACCAGAAACATT against Klre1 -2.68
CCAGUGCAGGACCUCAUUUTT against Sod1 -2.06
GGAUGAGAGAAAGUUACCCTT against Tspo2 -2.78
GGAGUUCAAAGAUGCAAUUTT against Zfyve27 2.33
GGAGGAGCGUACUAUUUAATT against Slc12a2 3.34
GGAGCAUUUUCCAGUUGAGTT against Mrps35 2.41
GCUCAACAAAGCCUGUUCGTT against Zp3 2.35
GGUUAUUUGGAAGUGCUACTT against Esx1 2.81
GGUUUGAUCUCAUUUUCCUTT against Mcm4 2.92
GGCGACACAUUAAAAUAGUTT against Mepe 2.19
GGUGGUGCCAAGAUGUUGUTT against Aste1 2.26
GUCACAAGCUGUCCAACAATT against Ndufa7 -2.25
CCUUCAACAGAUCUAGAGUTT against Rexo1 2.36
GGCUGUCUUAUUAAAGCUATT against A730013G03Rik -2.19
CGUAUUCUGGUAGUGAAGGTT against Olfr1384 -2.3
GGCCUUCCAUACUACAACUTT against Zfp595 2.2

z-score, inactive:
CCUGAACGACAGAUUGGCATT against Krt20 -0.697
GGAUAAAUUUCAAGAUGUGTT against Naip5 -0.552
GGCAUCAAGCACAAGAAAATT against Sys1 -1.16
CGUGACAUGCACGACUUCUTT against Tac2 1.49
GGUCUGUAUGUCAUUUAUCTT against Ywhag -0.208
GGAGACCUGAAUUUUUCAGTT against Tab2 0.469
GGAGAAAAACUGAGCAGCCTT against Chst12 -1.72
GGCAUAUGAUGAUAAGUAATT against P2ry14 0.691
GGGUUAUGAAGAAGCUCCUTT against Olfr1262 -1.52
CCAUUAACGUAAAUUCUGUTT against Ankrd13c -0.971
GCGAGUGCUUGGCUAUUAUTT against Ckap2 -0.234
GGACAUUAGCCAACACAUCTT against Scp2d1 1.17
GCCAGUGCAUGAAAGAUAUTT against Kansl1l -0.772
GGAUUUUUCCAUAAAAACCTT against B3galnt1 1.04
GCAGUAAGUCAGUGCCUCATT against Atxn1 1.51
GGUGAUAAAGCUAUGUAUUTT against Ccn2 0.147
GGAGCAUUUGUUUCCAAGATT against Cd38 -1.33
GCCACGUCUGAACACUUCATT against Vamp8 0.873
GGUACAUGAUCAAUUUAGATT against Tspyl4 0.726
GGAAUUUUCUUCAUUUGGATT against Pabpc5 -0.878
GCCACUGUUUGAUCUGAAATT against Fhod1 0.943
GGCUUGUUAAUGAAUGCACTT against Ankrd9 -0.894
GGACAUGAAGAUCAAGUCCTT against Rps2 -0.109
CGCCUACAGCUCUAUCUUATT against 2700062C07Rik 1.05
CGGCCUGGGUCCCGUGGACTT against Hs3st6 -1.18
GGUAAUUUGUAAGGAACCCTT against Rpusd2 -0.881
GCACUGCCAGAGGUUCUGUTT against U90926 -0.107
CGAGAUGAAAUAUACAGAUTT against Trat1 1.12
CCUCAGAACAAAUGAAAAUTT against Nlk -0.62
GGAAUGUCAAUCUUGAGAGTT against Asprv1 -0.812
GCCUCUCAACUUAAUAACATT against Zup1 -0.697
GGGUAUAUAAGCAGCACCATT against Rdh9 0.736
CUUAGCUACUUCAAGGUCATT against Spink8 0.628
GGAUUUGUUUUCAGAUGUGTT against Zfp329 -1.56
CGAGUUAGUUUUUCUGGGCTT against Tctex1d4 0.997
CCAACUGUGAUCAGUGAGCTT against Shank3 -0.387
CGCAGGACGAUUAUGACGUTT against Pcdhb12 0.753
GCCACAGAAAGUGAUUGAGTT against Rbp7 -0.418
CCCAUGUUUAUGUUGCUGATT against Olfr467 0.251
GGAUGUCCGGAAGAUGUUUTT against Celf3 -0.284
CCUUAUGAAUCCCGAGUACTT against Bmp6 -0.0506
GGUGGCCAAGAAUGUGAAUTT against Cxcl17 1.38
GCAUUACUUGAGCAAAACATT against Zfp654 -0.854
GGCACAGAAGAAUGAGAGATT against Schip1 0.217
GCUCCUACGUGUCAGCCUUTT against Skor1 -0.815
GCUACUCGCGUUUAAUUUUTT against Slc9a9 -0.238
CGGACAAGUGUUUUUCGUUTT against Wwox 0.315
GGUUUAUGCAAUGAAGCUUTT against Rock2 -0.0928
CCAGUACCCGUCUGAAAAGTT against Olfr215 -0.457
GGAAGCCAAAGAGAAACAATT against Ighmbp2 -0.0223
GCUUAGACGACUAGACCUGTT against Slit2 -0.186
CCAUCAAGAUCUCUCAGUATT against A630091E08Rik -1.25
CGGAACCUUAUUUAAAACUTT against Sirt5 0.732
GGAAGAGGAGGAAAACUUGTT against Fam135b -0.653
CGUGCUAAACCAAGACUUATT against Lyplal1 1.25
CCAUGUGACAAAGCCUACCTT against Fam131b 0.845
GGCUAUGACAAUGCCUACATT against Maged2 0.00495
GGAGAAGGAGAUGUCCAAUTT against Guca2b 0.777
GCUUCUUGAAAGUACAUUGTT against Nae1 0.386
GCCCAGAAUAGACAAACCGTT against Wfdc15b -1.95
GGUCUGAGCUUCCAAUAACTT against Reep5 0.183
GGAUUUAUUUCCGAUUCGATT against Nalcn -0.0152
GGUUGCGUGUGGUUACUAUTT against Herc4 0.161
GGUUCCCAAAGUAGAAGCATT against Dkkl1 -0.231
GCCAUGACUAUGUUUUCCGTT against St6galnac1 -0.578
GCAAGGACUCUCAUGGUUGTT against Zfand1 -0.0357
GGCUGUGCAUUAUAUCCUUTT against Lhfpl1 1.2
GCUCCUUGGGCGAUUUCAGTT against Aggf1 0.265
GGUCUACGGCACCUUCUAUTT against Bsnd -0.438
GGCAGGAAAACUGCCAAUGTT against Gm6034 1.36
GCCUCUUAAUUUUAAGCUGTT against Gpr82 -0.505
CCUCGUUACAUCCUCCCUGTT against Pold1 -0.142
GGAGAAGGAUAGAGAUGGUTT against Phf5a -1.84
GUCCUGAAAAUGCUAUUCUTT against Olfr68 0.281
CCGAAGUGCCAUGCCAUUUTT against Pdlim1 0.399
GGAUUCACAUUUCUAAAGCTT against Adcy8 1.31
GCAAGUCAGCUACAACUGUTT against Rnasek 0.0313
GCUGAAUCACUACCAGUCATT against Zfp462 1.27
GGAUGAAGAUGAAAAAGAUTT against Hoxc9 -0.247
CCGAUCAUUAUGAGCAUACTT against Nxf7 -1.76
GGACACAUGGUGUUGACCATT against Parp12 0.0379
GGCUAUGGCUUUUGUAUGUTT against Arpin -0.0747
GGACUAUUCACACUAAGUCTT against Them5 -0.214
GCAAGAGACCUUGUUAUAGTT against Cttnbp2nl -0.426
GGUGAUGCGAUCUUCUUUATT against Anxa10 1.76
GGGCAAAAAAGGUCUAUUCTT against Rfpl4 0.44
GGUUCAUAAUGCCUUCAAGTT against Olfr1449 0.719
